Assay outcomes from PubChem.
Rows were chosen to be rich in hits. Some 1.6% of all compounds tested hit in one or more screens of this group.
gsp antag = qHTS for Antagonists of gsp, the Etiologic Mutation Responsible for Fibrous Dysplasia/McCune-Albright Syndrome: qHTS. gsp-mutant cells, cAMP HTRF, 30 min. Potency, µM (top dose mostly 76.9 µM), without a hit: top-dose activity change, negative = inhibition, most hits filed as inhibitors. actives 0.4% (n = 340,000). AID 624288, 2012; calls by dose curve; cell line not stated here;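 also: intracellular cAMP measured with PDE inhibitor Ro 20-1724 present during compound exposure; potency is read from the fitted curve at half-maximal effect; % is scaled to controls: 0 for no effect and ±100 for the full control effect; nearly all actives have a fitted effect of over 65% in size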
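Cells, 2000/well, grown 16–24 h in DMEM 10% FBS with 0.5 mg/ml G418, then compounds plus […] (300 uM addition stock), 30 min at 37C. cAMP read by HTRF (cAMP-d2 and anti-cAMP antibody-K in lysis buffer) after 30 min RT.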
FBPA coupling cs = qHTS Assay for Inhibitors of Fructose-1,6-bisphosphate Aldolase from Giardia Lamblia: Coupling assay counterscreen. coupling enzyme system counterscreen, AmpLite Red fluorescence. activity change, negative = inhibition, % at 58.2 µM, hits read low. actives 0.67% (n = 290,000); in the data active = activity change below about -30%; also: % is scaled to controls: 0 for no effect and ±100 for the full control effect
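Activity here indicates interference with the coupling reaction, not aldolase inhibition. Compounds at 57.5 uM final met coupling enzymes for 10 min at RT; substrate and AmpLite Red detection followed, with a 525/598 nm fluorescence read after 20 min.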
RXFP1 ag = qHTS Assay for Agonists of the Relaxin Receptor RXFP1; actives 0.3% (n = 370,000); Potency, µM (doses to about 57.5 µM), without a hit: at the highest dose activation, most hits filed as activators; HEK293T-RXFP1 cAMP TR-FRET, 30 min; response scale: percent of porcine relaxin response, buffer zero; AID 2676, 2010; active = well fitted activation curve with a large enough effect; inconclusive = small, poorly fitted or top-dose-only effect; also: potency is read from the fitted curve at half-maximal effect; % is scaled to controls: 0 for no effect and ±100 for the full control effect; nearly all actives have a fitted effect of over 60% in size
Target sequence (Q9HBX9 whole entry, looked up): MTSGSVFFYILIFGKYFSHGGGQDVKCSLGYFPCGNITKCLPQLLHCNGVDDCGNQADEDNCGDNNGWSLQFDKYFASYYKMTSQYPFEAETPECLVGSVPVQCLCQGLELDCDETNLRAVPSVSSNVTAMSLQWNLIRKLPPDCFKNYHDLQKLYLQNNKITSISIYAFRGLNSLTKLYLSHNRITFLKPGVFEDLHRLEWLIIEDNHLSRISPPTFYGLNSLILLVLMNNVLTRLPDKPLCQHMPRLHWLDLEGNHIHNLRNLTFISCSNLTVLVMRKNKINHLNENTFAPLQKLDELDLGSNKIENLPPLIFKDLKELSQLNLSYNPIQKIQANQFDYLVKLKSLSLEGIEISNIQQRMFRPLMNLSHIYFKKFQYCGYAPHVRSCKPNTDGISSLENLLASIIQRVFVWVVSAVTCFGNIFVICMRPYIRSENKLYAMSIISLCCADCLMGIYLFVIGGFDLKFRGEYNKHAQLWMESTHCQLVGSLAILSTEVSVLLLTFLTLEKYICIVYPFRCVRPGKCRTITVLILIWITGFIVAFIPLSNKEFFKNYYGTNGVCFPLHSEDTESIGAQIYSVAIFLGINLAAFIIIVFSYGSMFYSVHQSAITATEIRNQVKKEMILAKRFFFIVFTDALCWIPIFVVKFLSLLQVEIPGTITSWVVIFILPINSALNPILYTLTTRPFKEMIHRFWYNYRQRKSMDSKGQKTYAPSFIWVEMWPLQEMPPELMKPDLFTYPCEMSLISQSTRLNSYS
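cAMP rise read by TR-FRET after 30 min, 37C compound exposure (up to 58 uM) in RXFP1-transfected HEK293 cells with Ro 20174 present. EC50 from Hill-equation fits, with 29 nM porcine relaxin as 100% and buffer as basal.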
RXFP1 antag = qHTS Assay for Antagonists of the Relaxin Receptor RXFP1; Relaxin receptor 1 (Homo sapiens), Q9HBX9; HEK293-RXFP1, relaxin-stimulated cAMP HTRF, 30 min; active compounds read low; activity change, negative = inhibition, % at 57.5 µM; actives 0.59% (n = 350,000); AID 1259400, 2018;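 active = activity change of -60% or lower, but not beyond a set lower limit; inconclusive = change between -60% and -40%, or beyond the set limit; inactive = change above -40%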; also: % is scaled to controls: 0 for no effect and ±100 for the full control effect
Giardia killer = Small Molecules that selectively kill Giardia lamblia: qHTS. Giardia lamblia trophozoite viability. activity change, % at 7.66 µM, hits read low. actives 0.15% (n = 340,000); in the data active = activity change below about -80%; inconclusive = between about -30% and that limit;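 also: parasites exposed to compound for two days anaerobically before the ATP read; % is scaled to controls: 0 for no effect and ±100 for the full control effect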
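Compounds were tested on trophozoites seeded at 100 cells/well and held 48 hrs at 37 deg C anaerobically. An ATP-based luminescent kit measured the remaining live cells.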
gsp ag = qHTS for Agonist of gsp, the Etiologic Mutation Responsible for Fibrous Dysplasia/McCune-Albright Syndrome: qHTS; gsp mutant cells, cAMP HTRF, 30 min; actives 0.13% (n = 340,000); Potency, µM (doses to about 76.9 µM), for inactives: top-dose activation (cAMP increase), most hits filed as activators; active = well fitted activation curve with a large enough effect; inconclusive = small, poorly fitted or top-dose-only effect, or another doubt; inactive = no such curve, though single readings can be large or run the other way; cell line not stated here;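 also: phosphodiesterase inhibitor Ro 20-1724 added with compounds to block cAMP breakdown; potency is read from the fitted curve at half-maximal effect; nearly all actives have a fitted effect of over 60% in size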
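Cells in DMEM/10% FBS with G418 were pretreated with compounds in DMSO plus […] (300 uM stock) for 30 min at 37C. cAMP was measured by HTRF (cAMP-d2 plus anti-cAMP antibody-K) after 30 min at room temperature.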
* marks the source's active call; other numbers are inactive results; ? = inconclusive; . = not tested or not shown; [ ] = remark or other dose.

SMILES | gsp antag | FBPA coupling cs | RXFP1 ag | RXFP1 antag | Giardia killer | gsp ag
Cc1ccc(CNc2ccc3c(c2)OCO3)c(C)c1 | . | -37* | 10% | . | . | .
Cc1nc2c(C(=O)NCCC(C)C)c[nH]n2c(=O)c1Cc1ccccc1F | 20µM* | 1 | 2% | -101* | -9 | -19%
c1nc(NCc2ccc3c(c2)OCO3)c2[nH]cnc2n1 | . | . | . | . | -14 | .
CCCN1CNc2c(c(=O)[nH]c(=S)n2CCc2ccc(C)c(C)c2)C1 | . | . | . | . | -8 | .
CCCCC1CN2C(CCC(C)C2c2ccc(Br)cc2)C(=O)O1 (stereo not given) | . | 0 | . | . | . | .
Cc1cc(C(=O)OCC(=O)c2ccc(Br)s2)c(C)o1 | . | 0 | 15% | . | . | .
C=CCNC(=S)Nc1sc2c(c1C(=O)OCC)CC(C)(CC)OC2 (stereo not given) | 7.9µM* | 0 | 7% | -36 | 3 | -2%[15.4 µM]
CCOc1cc(-c2ccc3c(c2)OCO3)cc(=[O+]CC)c2c(C)oc(C)c12 | . | . | . | . | 0 | .
O=C1/C(=C/c2ccc(O)c(O)c2)Oc2ccccc21 | . | -10 | . | . | . | .
CCOC(=O)C(=CNc1ccc2c(c1)c1ccccc1n2CC)C(=O)OCC | 32µM* | 0 | 0% | -17 | 11 | 1%
CCN=c1scc(C)n1/N=C/c1ccc(O)c(O)c1O | -25% | -37* | 1% | ? | -19 | -43%
O=C(CCCn1c(=S)[nH]c2cc3c(cc2c1=O)OCO3)N1CCN(c2ccccc2F)CC1 | -19% | 2 | 2% | ? | 5 | -13%
CC1CCCN(CC(=O)Nc2ccc(S(=O)(=O)N3CCCC3)cc2)C1 (stereo not given) | 0% | 0 | 0% | 2 | 19 | -10%[15.4 µM]
Cc1cc(C)c(Nc2cc(S(=O)(=O)O)c(N)c3c2C(=O)c2ccccc2C3=O)c(C)c1 | 28µM* | -4 | -11% | -29 | -1 | -16%
CC1(c2nnc(Cc3ccccc3)o2)CC(c2ccncc2)=NO1 (stereo not given) | -4% | . | . | . | 11 | 15%
Cc1ccccc1NC1=C/C(=N\S(=O)(=O)c2ccc(C(=O)O)cc2)c2ccccc2C1=O | 21% | -44* | -4% | 1 | -16 | -9%
CC(C)c1nnc(NC(=O)CCCCCN2C(=O)C3C4C=CC(C4)C3C2=O)s1 (stereo not given) | -7% | 2 | 0% | . | 2 | -23%
O=C(O)c1cc(-c2ccccc2)nc(-c2ccccc2)c1 | 32µM* | . | 3% | 0 | 3 | -36%
COc1ccccc1NS(=O)(=O)c1cccc(NC(=O)Nc2cccc(Cl)c2)c1 | 32µM* | -8 | -1% | ? | 18 | -12%
O=C(COC(=O)c1ccc2c(c1[N+](=O)[O-])C(=O)c1ccccc1C2=O)NC1CC1 | -15% | -33* | 26% | -2 | 24 | 10%
CCOc1ccc(OCCn2c(=S)[nH]c3ccccc32)cc1 | -3% | -1 | 2% | -63* | 23 | -62%
Oc1ccc(C=Nc2cccc3ccccc23)c(O)c1 | -2% | -35* | 0% | -10 | -7 | -23%
CCCCNc1c(-c2ccc(OC)c(SC(C)CC)c2)nc2cnccn12 (stereo not given) | 4% | . | . | . | -18 | .
O=C(O)c1ccc(Cl)c(S(=O)(=O)Nc2ccc3cn[nH]c3c2)c1 | 9% | -71* | -3% | 5 | -10 | 11%[15.4 µM]
CCCC(C(=O)O)n1c(O)c(C=C2N=c3ccccc3=N2)sc1=S (stereo not given) | -11% | 2 | -14% | -61* | -20 | -40%
O=C(Nc1cccc([N+](=O)[O-])c1)c1ccc([N+](=O)[O-])o1 | . | . | . | 2 | . | -4%
COc1ccc(C)cc1NC(=O)NNC(=O)C(C)Oc1ccc([N+](=O)[O-])cc1 (stereo not given) | -7% | 0 | 0% | 3 | -13 | -8%
